Screens (PubChem)
ELG1 genotox – inducers of genotoxicity in HEK293T ELG1-luciferase cells; HEK293T ELG1-luciferase reporter, luminescence, 16 h; Potency, µM (doses to about 46 µM), without a hit: at the top dose activity change, positive = activation, usual class: activators; 330,000 compounds, 1.3% hits; note: % of control where 0% means no effect; nearly all actives have a fitted effect of over 60% in size
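HEK293T cells expressing luciferase-tagged ELG1 were treated with compound or DMSO for 16 hr at 37°C. Luciferase activity was then read after 30 min with ONE-Glo at room temperature; rising signal flags genetic stress.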
ELG1 DNA repair – blocks ELG1-dependent DNA repair in HEK293T cells; HEK293T ELG1-luciferase reporter, luminescence, 16 h; DNA damage induced by 5-fluorouridine; Potency, µM (titrated, usually from 46.1 µM), inactives show at the highest dose activity change, negative = inhibition, usual class: inhibitors; 330,000 compounds, 2.3% hits; AID 504467; note: % is set by controls: 0 for no effect and ±100 for the full control effect; nearly all actives have a fitted effect of over 55% in size
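Step one: seed 2,000 cells per well. Step two: pin-transfer compound or DMSO alongside 5-fluorouridine. Step three: incubate 16 hr, 37 °C, 5% CO2. Step four: add ONE-Glo, wait 30 min, read luminescence.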
Rab9 promoter act – activators of Rab9 promoter | Potency, µM (highest dose often 9.22 µM), for the others: top-dose activation, negative = inhibition, most hits filed as activators | Huh7 Rab9 promoter-luciferase reporter, luminescence, 24 h | AID 485297 | 320,000 compounds, 2.8% hits; note: % of control where 0% means no effect; nearly all actives have a fitted effect of over 60% in size
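Promoter activation is measured as luciferase luminescence in Huh7 cells stably transfected with a Rab9 promoter–luciferase construct, following 24 h compound exposure at 37 °C and 10 min reagent incubation at ambient temperature.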
SMN2 splice enh – SMN2 splice variant enhancement; AID 1458; 210,000 compounds, 2.8% hits; HEK293 SMN2-luciferase splicing reporter, luminescence, 30-36 h; Potency, µM (titrated, usually from 46.1 µM), without a hit: at the highest dose activity change, positive = activation, most hits filed as activators; note: % of control where 0% means no effect; nearly all actives have a fitted effect of over 55% in size
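qHTS luciferase splicing reporter: luminescence rises when SMN2 exon 7 is included in transfected HEK293 cells. Compound exposure lasted 30-36 h at 37C, with 4.5 mM final sodium butyrate as control, followed by a ONE-Glo read.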
NPC1 promoter act – activators of NPC1 promoter. Potency, µM (highest dose often 9.22 µM), for the others: top-dose activation, actives largely listed as activators. Huh7 NPC1 promoter luciferase reporter, 24 h. 320,000 compounds, 2.4% hits. AID 485313; note: % of control where 0% means no effect; nearly all actives have a fitted effect of over 60% in size
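Luminescence from an NPC1 promoter-driven luciferase reporter in stably transfected Huh7 cells was measured after 24 h compound treatment at 37 °C, followed by 10 min ambient incubation with luciferase detection reagent.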
FLuc counter – counter-screen for miR-21 project: firefly luciferase inhibitors or activators; 360,000 compounds, 6.9% hits; purified FLuc, Km substrates, luminescence inhibition; AID 588342; P08659; Potency, µM (series often up to 57.5 µM), inactives show at the top dose activity change, negative = inhibition, hits mostly inhibitors;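 note: plate controls were vehicle for no effect and reference inhibitor for full effect; nearly all actives have a fitted effect of over 55% in size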
Target sequence (P08659 whole entry, looked up): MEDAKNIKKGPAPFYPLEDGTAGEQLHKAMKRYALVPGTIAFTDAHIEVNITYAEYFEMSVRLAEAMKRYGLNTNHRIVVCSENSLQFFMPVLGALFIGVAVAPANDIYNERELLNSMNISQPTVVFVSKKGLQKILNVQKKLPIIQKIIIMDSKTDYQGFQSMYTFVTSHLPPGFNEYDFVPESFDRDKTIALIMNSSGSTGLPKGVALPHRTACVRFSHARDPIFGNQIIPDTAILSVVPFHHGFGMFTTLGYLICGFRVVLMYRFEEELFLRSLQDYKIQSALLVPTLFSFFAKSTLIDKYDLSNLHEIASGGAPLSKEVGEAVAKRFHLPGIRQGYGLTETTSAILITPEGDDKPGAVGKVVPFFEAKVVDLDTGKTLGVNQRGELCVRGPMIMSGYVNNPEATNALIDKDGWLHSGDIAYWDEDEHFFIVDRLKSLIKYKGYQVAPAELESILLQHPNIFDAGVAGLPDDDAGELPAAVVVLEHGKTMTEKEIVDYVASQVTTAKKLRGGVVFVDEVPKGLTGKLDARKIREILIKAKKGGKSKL
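Biochemical qHTS of compounds, final roughly 60 µM downward over six points, against 10 nM purified firefly luciferase using Km concentrations of substrates (10 uM D-luciferin, 10 uM ATP) in Tris acetate pH 7.5 buffer; luminescence output.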
* marks the source's active call; other numbers are inactive results; ? = inconclusive; . = no result shown; [ ] = another dose, or the depositor's remark. The list is not random: actives were taken first. Their share in the collection is about 9.4%. Calls come from the whole dose curve; as a rule, active = well fitted curve in the direction sought with a large enough effect; inconclusive = small, poorly fitted or top-dose-only effect, or another doubt; inactive = no such curve, though single readings can be large; an effect the other way counts as inactive or inconclusive. Potency is the fitted concentration of half-maximal effect.

SMILES	ELG1 genotox	ELG1 DNA repair	Rab9 promoter act	SMN2 splice enh	NPC1 promoter act	FLuc counter
COc1cc2c(cc1O)CCC1C2CC[C@]2(C)[C@@H](O)CC[C@@H]12 (some centres undefined)	.	.	.	-24.2%	.	.
CCOC(=O)c1sc(NC(=O)c2cc(-c3ccc(F)cc3)on2)c(C(=O)OCC)c1C	.	.	.	4.3%	.	2.0%
COc1ccccc1N1CCN(C2=Nc3cccc4cccc2c34)CC1	5.1%	?	?	.	?	3.38µM*
CCOC(=O)c1sc(NC(=O)c2cc3ccccc3o2)nc1C	14.0%	?	-17.0%	11.2µM*	-42.1%	2.39µM*
Cc1c(C(=O)N2CCOCC2)oc2ccc(S(=O)(=O)N3CCCC3)cc12	.	?	0.0158µM*	1.7%	?	-5.5%
C=CCNC(=O)c1oc2ccc(S(=O)(=O)N3CCC4(CC3)OCCO4)cc2c1C	0.3%	?	-5.5%	.	0.1%	-2.0%
O=C(c1noc2c1CCCC2)N1CCN(c2ccccc2)CC1	14.7%	10.3%	1.5%	12.4%	10.4%	-2.0%
Cc1ccc(C(=O)CCC(=O)Nc2ccccc2C)cc1C	3.8%	?	3.7%	.	0.7%	-8.4%
CCCn1c(/C=N/Nc2nc3ccccc3[nH]2)nc2ccccc21	?	?	-25.4%	-28.6%	-1.5%	13.5µM*
CCOC(=O)c1ccc(NC(=O)CC2C(=O)N(c3cccc(OC)c3)C(=O)N2CCOC)cc1 (centres undefined)	1.1%	-13.2%	-1.2%	3.98µM*	-1.5%	-0.7%
c1ccc(Nc2nnc(SCc3cccc4ccccc34)s2)cc1	6.3%	1.7%	3.3%	-23.1%	2.4%	?
Cc1noc(C)c1COC(=O)c1ccccc1Sc1ccccc1C#N	2.3%	23.1µM*	7.5%	-39.9%	1.0%	?
Cc1cccc(CSc2ccc(-c3ccco3)nn2)c1	?	?	?	?	?	12µM*
CCCC[C@]12Cc3cc(OC)c(OC)cc3C(O1)C1=C(O2)C(=O)c2ccccc2C1=O	.	.	-2.2%[1.84 µM]	.	3.2%[1.84 µM]	-7.7%[11.5 µM]
Cc1ccc(O)c(NC(=O)c2cc(-c3ccccc3O)no2)c1	.	.	.	.	.	6.4%
Oc1c(Br)cc(/C=N/Nc2nncc3ccccc23)cc1Br	12.0%	?	28.9%	.	?	9.53µM*
O=C(N/N=C/c1ccccc1C(=O)O)c1cc(-c2ccc3c4c(cccc24)CC3)n[nH]1	-0.9%	?	-7.6%	4.6%	-6.1%	15.1µM*
Oc1ccccc1-c1cc(-c2ccccc2Cl)[nH]n1	.	.	.	3.55µM*	.	0.675µM*
CCCOc1ccc(C(=O)NC(C)C(=O)O)cc1 (centres undefined)	6.5%	?	-6.9%	1.1%	2.4%	-8.8%
COc1cc(NC(=O)c2ccc3c(c2)OCCO3)ccc1NC(=O)c1ccccc1Cl	12.1%	-0.8%	-0.6%	.	10.0%	-2.3%
Cc1cc(=O)[nH]c2c(C)cc(S(=O)(=O)N3CCCCC3)cc12	16.4µM*	?	-9.8%	.	-9.6%	0.0%
O=C(COc1cccc(NC(=O)c2ccccc2)c1)c1ccc(F)cc1	-7.1%	?	-2.0%	-58.0%	5.2%	15.1µM*
CCOC(=O)c1c(C)nc2sc(C(=O)Nc3ccc(OC)cc3)c(N)c2c1-c1ccc(OC)cc1	-1.1%	?	-20.6%	-16.8%	-24.8%	6.2%
COc1cccc(CSc2nc3n(n2)C(c2cccs2)C(C(=O)Nc2ccccc2C)=C(C)N3)c1 (centres undefined)	.	.	.	.	.	-6.7%
Cc1cc(C(=O)CSc2nnnn2-c2ccccc2)c(C)n1CC1CCCO1 (centres undefined)	?	?	1.58µM*	12.6µM*	2.51µM*	2.69µM*
SMILES	ELG1 genotox	ELG1 DNA repair	Rab9 promoter act	SMN2 splice enh	NPC1 promoter act	FLuc counter
COc1ccccc1NC(=O)c1ccccc1NC(=O)c1cc(Cl)ccc1NC(=O)c1ccco1	0.8%	-20.2%	3.5%	9.8%	-1.4%	8.9%
CCc1cccc(NC(=O)CC(c2ccc(OC)cc2)N2Cc3ccccc3C2=O)c1 (centres undefined)	.	.	.	.	.	-15.8%
O=C(Cc1ccccn1)c1ccccc1	-0.2%	?	13.1%	.	3.8%	-18.2%
CCN(CC(=O)Nc1sc2c(c1C#N)CCCC2)Cc1nc2ccccc2c(=O)[nH]1	-5.8%	14.6µM*	-4.7%	-8.5%	5.7%	-9.1%
C=CCSc1nnc(-c2cccnc2)o1	?	?	2.3%	?	-1.9%	-3.0%
O=C(NC(=S)Nc1cc([N+](=O)[O-])ccc1O)c1cccnc1	8.2%	?	?	-6.1%	19.4%	16.9µM*
Cc1ccc(Cl)cc1NC(=O)C1CCN(C(=O)c2cnn(-c3ccccc3)c2-n2cccc2)CC1	.	.	.	-36.4%	.	0.6%
O=C(CN1CCN(c2ccc(O)cc2)CC1)Nc1ccc2c(c1)OCCCO2	-1.9%	18.3µM*	-6.0%	.	-1.1%	-1.6%
O=[N+]([O-])c1cccc2ccc(/C=C/c3ccc(C(F)(F)F)cc3)nc12	-0.1%	-3.8%	22.3%	-0.1%	25.8%	-18.8%
CC(=O)Nc1ccc(OCc2ccc3c(c2)OCO3)cc1	?	?	1.58µM*	.	0.631µM*	16.9µM*
CCCCC/C=C\C/C=C\C/C=C\C=C\C(O)CCCC(=O)O (centres undefined)	.	.	.	6.8%	.	.
CCCCCCc1cc2cc(-c3nnc(-c4cccc(Cl)c4)o3)c(=O)oc2cc1O	.	.	.	-6.8%	.	-14.5%
CC(=O)c1cccc(NC(=O)NC2CCCCC2)c1	1.3%	17.5%	-5.1%	12.8%	2.7%	?
Cc1ccc(NC(=S)NC(CO)C(O)c2ccc([N+](=O)[O-])cc2)cc1 (centres undefined)	-1.2%	3.8%	-1.1%	.	-5.6%	2.0%
COc1ccc(NC(=O)Cn2c(=O)n(Cc3ccccc3)c(=O)c3oc4ccccc4c32)cc1Cl	.	.	.	.	.	2.39µM*
O=C(NCCN1CCCCC1)c1ccc(Cn2c(SCc3cccc(F)c3)nc3cccnc32)cc1	.	.	.	-17.7%	.	-2.3%
COc1ccc(S(=O)(=O)N2CCOCC2)cc1NC(=O)c1cc2c(s1)CCCC2	0.1%	16.4µM*	11.1%	-5.4%	-3.7%	-22.4%
O=C(COCc1cc(-c2ccc3c(c2)OCO3)on1)N1CCCCC1	?	?	?	.	?	19µM*
COc1ccccc1CN(Cc1cc2cc3c(cc2[nH]c1=O)OCCO3)Cc1nnnn1Cc1ccco1	-9.4%	20.6µM*	-3.5%	-5.1%	-3.7%	-11.8%
CC(C)Oc1ccc(N2C(=O)c3ccccc3C2=O)cc1	?	?	-0.1%	-17.6%	1.5%	7.57µM*
